Data on 26 compounds can be found in PubChem BioAssay.

Assay [1] has as its target Sentrin-specific protease 8 (Homo sapiens) (UniProt Q96LD8). Kind of assay: SENP8 protease inhibitors, retest, confirmation, biochemical, luminescence, single concentration (AID 488912;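 active = mean inhibition across replicates above about 50%, limit read from the data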). The conditions noted are these: Recombinant SENP8, Z-RLRGG-aminoluciferin luminescence, 60 min; at 12.5 µM; stronger effect = higher value.
Assay [2] has as its target Sentrin-specific protease 6 (Homo sapiens) (UniProt Q9GZR1). Description: SENP6 protease inhibitors, confirmation, biochemical, luminescence, single concentration (AID 488915). As to conditions: recombinant SENP6, Z-RLRGG-aminoluciferin luminescence; at 12.5 µM; stronger effect = higher value.
Assay [3] has as its target Sentrin-specific protease 7 (Homo sapiens) (UniProt Q9BQF6). Kind of assay: SENP7 protease inhibitors, retest, confirmation, biochemical, luminescence, single concentration (AID 488917). As to conditions: recombinant SENP7, Z-RLRGG-aminoluciferin luminescence, 40 min; at 12.5 µM; stronger effect = higher value.
The target in another assay is Caspase-3 (Homo sapiens) (UniProt P42574). Description: caspase-3 protease inhibitors, confirmation, selectivity assay for SENP inhibitor project, biochemical, single concentration (AID 488918;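 active = mean inhibition above about 50%, limit read from the data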;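 also: plate controls were enzyme with DMSO for no effect and wells without caspase-3 for full effect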). The conditions noted are these: purified caspase-3, Z-DEVD-aminoluciferin luminescence, 60 min; at 12.5 µM; stronger effect = higher value.
Chain of Caspase-3 (Homo sapiens) (P42574 28-227 limits assumed): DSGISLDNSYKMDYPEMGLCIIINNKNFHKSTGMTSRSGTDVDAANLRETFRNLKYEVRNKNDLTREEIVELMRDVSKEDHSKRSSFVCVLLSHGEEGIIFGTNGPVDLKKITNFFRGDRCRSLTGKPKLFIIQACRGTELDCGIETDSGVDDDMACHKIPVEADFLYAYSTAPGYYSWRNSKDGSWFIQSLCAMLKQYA
Assay [4] is described as follows: luciferase luminescence interference by compounds, confirmation, artefact control for SENP inhibitor project, biochemical, single concentration, SENP8 reaction pre-completed (AID 488919;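 active = mean inhibition above about 50% when retested at one dose, limit read from the data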;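 also: plate controls were DMSO wells with completed reaction for no effect and substrate without enzyme for full effect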). The conditions noted are these: Pre-incubated SENP8/Z-RLRGG-aminoluciferin, at 12.5 µM, stronger effect = higher value.
Assay [5] has as its target Tumor necrosis factor receptor superfamily member 10B (Homo sapiens) (UniProt O14763). Kind of assay: caspase-8 TRAIL sensitization, hit retest, confirmation, cell-based, NB7+caspase-8, with/without TRAIL, luminescence panel (AID 651596; in the data active = activity above about 50%). The conditions noted are these: NB7 neuroblastoma + caspase-8, TRAIL sensitization, luminescence viability, with TRAIL, mean of runs, at 10 µM, stronger effect = higher value.

Experiment in assay [6]: as above
The conditions noted are these: NB7 neuroblastoma + caspase-8, without TRAIL, luminescence viability, without TRAIL, mean of runs, at 10 µM.

Assay [7] concerns the target Protein Mdm4 (Homo sapiens) + E3 ubiquitin-protein ligase Mdm2 (Homo sapiens) (UniProt O15151+Q00987). Description: retested Mdm2-MdmX interaction blockers, confirmation, cell-based, luminescence, single concentration, set 2 (AID 504601;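 active = mean inhibition of the luminescence signal across two replicates at or above 26 percent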). As to conditions: SaOS-2 split-luciferase Mdm2/MdmX complementation, at 8 µM, stronger effect = higher value.
Assay [8] is described as follows: Peg3 promoter reporter inhibitors, retest, confirmation, cell-based, HeLa, luciferase reporter, single concentration (AID 602417;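 active = at 20 µM dose, 40% or more inhibition averaged across four replicates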). The conditions noted are these: HeLa PEG-Prom luciferase reporter, luminescence, overnight; at 20 µM; stronger effect = higher value. In general terms: A reporter such as luciferase makes a cellular process visible.
In assay [9] the target is Carboxy-terminal domain RNA polymerase II polypeptide A small phosphatase 1 (Homo sapiens) (UniProt Q9GZU7). Description: Scp-1 binding by thermal shift, confirmation, orthogonal assay for Scp-1 inhibitor project, biophysical, differential scanning fluorimetry (AID 540329;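 active = substances whose mean melting-temperature shift, as a percentage of the reference inhibitor's shift, reaches about 5.3%, limit read from the data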;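 also: 0% = Tm of DMSO wells and 100% = Tm with sodium orthovanadate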). The conditions noted are these: Recombinant SCP1, Sypro Orange thermal shift Tm; at 40 µM; stronger effect = higher value.
Chain of Carboxy-terminal domain RNA polymerase II polypeptide A small phosphatase 1 (Homo sapiens) (Q9GZU7 76-261 limits assumed): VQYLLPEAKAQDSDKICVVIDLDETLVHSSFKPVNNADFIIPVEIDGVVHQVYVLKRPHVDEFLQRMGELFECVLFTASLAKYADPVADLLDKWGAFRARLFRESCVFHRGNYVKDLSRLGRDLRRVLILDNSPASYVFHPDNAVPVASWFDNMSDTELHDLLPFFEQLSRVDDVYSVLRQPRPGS

Assay [10] concerns the target COP9 signalosome complex subunit 5 (Homo sapiens) (UniProt Q92905). Kind of assay: Csn5 deneddylation inhibitors, confirmation, biochemical, fluorescence polarization, single concentration, SCF-Nedd8OG substrate (AID 720654; in the data active = inhibition above about 50%;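 also: 0% = DMSO with enzyme and 100% = no enzyme wells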). As to conditions: Csn5 deneddylation of SCF-Nedd8OG, 90 min, at 16.6 µM, stronger effect = higher value. (Fluorescence polarisation rises when a labelled molecule tumbles more slowly, as on binding a larger partner.)

The target of assay [11] is 72 kDa type IV collagenase (Homo sapiens) (UniProt P08253). Description: MMP-2 protease inhibition counter-screen, confirmation, counter-screen for CSN deneddylation inhibitor project, biochemical, fluorescence, single concentration (AID 720655;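 active = corrected plate-normalized z-score of 5 or more, or -5 or less, or inhibition of 15% or more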;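 also: plate controls were DMSO wells with enzyme for no effect and buffer wells lacking MMP-2 for full effect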). The conditions noted are these: recombinant MMP-2, FRET substrate fluorescence, 60 min; at 16.6 µM. (Counterscreens check selectivity or assay interference.)
Chain of 72 kDa type IV collagenase (Homo sapiens) (P08253 whole entry, looked up): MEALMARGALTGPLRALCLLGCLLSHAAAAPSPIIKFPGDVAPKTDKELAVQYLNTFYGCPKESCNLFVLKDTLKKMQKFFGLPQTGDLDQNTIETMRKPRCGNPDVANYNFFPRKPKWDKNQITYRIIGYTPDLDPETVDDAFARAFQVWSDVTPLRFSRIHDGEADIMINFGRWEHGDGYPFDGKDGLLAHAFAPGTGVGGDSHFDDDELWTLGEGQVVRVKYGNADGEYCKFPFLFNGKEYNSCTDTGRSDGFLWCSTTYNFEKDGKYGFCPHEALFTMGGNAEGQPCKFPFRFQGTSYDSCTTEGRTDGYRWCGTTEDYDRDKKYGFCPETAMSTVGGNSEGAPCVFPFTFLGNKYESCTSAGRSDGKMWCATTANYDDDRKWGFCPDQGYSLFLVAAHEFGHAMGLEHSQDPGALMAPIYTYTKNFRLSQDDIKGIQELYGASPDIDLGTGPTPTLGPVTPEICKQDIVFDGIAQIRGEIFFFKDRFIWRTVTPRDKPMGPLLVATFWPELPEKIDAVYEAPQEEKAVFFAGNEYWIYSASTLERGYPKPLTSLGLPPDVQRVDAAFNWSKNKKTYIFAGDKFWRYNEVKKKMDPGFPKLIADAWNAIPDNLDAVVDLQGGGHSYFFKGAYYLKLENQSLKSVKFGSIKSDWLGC

Another assay deals with Prothrombin (Bos taurus) (UniProt P00735). Description: bovine thrombin inhibition counter-screen, confirmation, counter-screen for CSN deneddylation inhibitor project, biochemical, fluorescence polarization, single concentration (AID 720656;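 active = inhibition at or above a set limit, with a fluorescence interference ratio between 0.5 and a set maximum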). The conditions noted are these: bovine thrombin cleavage of Ub4-pepOG, at 16.6 µM, stronger effect = higher value.
Chain of Prothrombin (Bos taurus) (P00735 whole entry, looked up): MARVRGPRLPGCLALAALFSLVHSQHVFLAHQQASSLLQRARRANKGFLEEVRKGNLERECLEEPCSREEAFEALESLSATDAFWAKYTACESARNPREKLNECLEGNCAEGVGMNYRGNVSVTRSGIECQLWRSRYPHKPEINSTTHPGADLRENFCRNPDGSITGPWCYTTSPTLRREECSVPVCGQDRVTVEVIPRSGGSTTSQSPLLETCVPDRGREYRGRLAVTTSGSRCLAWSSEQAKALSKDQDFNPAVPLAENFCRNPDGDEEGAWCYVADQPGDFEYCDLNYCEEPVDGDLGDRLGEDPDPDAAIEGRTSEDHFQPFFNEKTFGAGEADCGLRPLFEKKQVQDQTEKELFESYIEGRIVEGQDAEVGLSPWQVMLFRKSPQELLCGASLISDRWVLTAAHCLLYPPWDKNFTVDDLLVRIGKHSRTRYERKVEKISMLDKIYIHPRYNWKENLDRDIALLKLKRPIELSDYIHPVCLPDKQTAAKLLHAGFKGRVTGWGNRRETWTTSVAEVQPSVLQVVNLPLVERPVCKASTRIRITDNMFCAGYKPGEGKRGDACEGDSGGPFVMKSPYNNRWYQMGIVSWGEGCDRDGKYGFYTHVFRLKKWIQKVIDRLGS
Assay [12] is described as follows: Apaf-1 inhibitors, single-dose retest, confirmation, biochemical, fluorescence, DEVD-Rh110, 20 µM (AID 504614;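 active = mean inhibition of at least 40% at 20 µM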;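 also: plate controls were DMSO wells for no effect and DEVD-CHO caspase inhibitor control wells for full effect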). As to conditions: reconstituted apoptosome, caspase-3 DEVD-Rh110 fluorescence; at 20 µM; stronger effect = higher value.
A short description of assay [13]: Rh110 fluorescence interference by putative Apaf-1 inhibitors, confirmation, artefact control for Apaf-1 inhibitor project, biochemical, 20 µM (AID 504615;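 active = signal rise of 40% or more at 20 µM, treated as a fluorescence artifact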). As to conditions: quenched caspase reaction, at 20 µM, stronger effect = higher value.
Assay [14] in a line: fluorescence interference of Apaf-1 inhibitor hits, dose response, artefact control for Apaf-1 inhibitor project (AID 588538; call rule not given here). The conditions noted are these: fluorescence interference counterscreen, Apaf-1 assay format.

The structures appear in SMILES notation. Some of the results follow. Active and inactive are the calls of the source.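 The calls were made as follows, unless noted: active = mean inhibition above about 50% in the one-dose retest (limit read from the data); inactive = the rest.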

Chain of Sentrin-specific protease 7 (Homo sapiens) (Q9BQF6 706-1050 limits assumed): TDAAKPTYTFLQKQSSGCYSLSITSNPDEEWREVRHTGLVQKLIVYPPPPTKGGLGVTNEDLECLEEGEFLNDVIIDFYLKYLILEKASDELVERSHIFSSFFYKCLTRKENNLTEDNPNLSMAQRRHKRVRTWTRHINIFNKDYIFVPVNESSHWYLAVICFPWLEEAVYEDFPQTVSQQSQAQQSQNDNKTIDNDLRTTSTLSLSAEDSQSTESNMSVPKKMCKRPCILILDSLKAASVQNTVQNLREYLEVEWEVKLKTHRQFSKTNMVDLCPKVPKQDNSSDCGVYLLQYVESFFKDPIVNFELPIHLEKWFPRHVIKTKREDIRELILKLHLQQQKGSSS
Chain of Sentrin-specific protease 8 (Homo sapiens) (Q96LD8 whole entry, looked up): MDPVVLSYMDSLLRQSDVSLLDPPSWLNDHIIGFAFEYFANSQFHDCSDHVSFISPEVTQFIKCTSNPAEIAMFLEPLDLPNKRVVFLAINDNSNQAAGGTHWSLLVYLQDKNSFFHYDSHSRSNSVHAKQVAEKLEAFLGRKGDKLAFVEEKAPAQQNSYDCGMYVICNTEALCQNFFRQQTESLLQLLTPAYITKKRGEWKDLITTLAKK
Chain of Tumor necrosis factor receptor superfamily member 10B (Homo sapiens) (O14763 whole entry, looked up): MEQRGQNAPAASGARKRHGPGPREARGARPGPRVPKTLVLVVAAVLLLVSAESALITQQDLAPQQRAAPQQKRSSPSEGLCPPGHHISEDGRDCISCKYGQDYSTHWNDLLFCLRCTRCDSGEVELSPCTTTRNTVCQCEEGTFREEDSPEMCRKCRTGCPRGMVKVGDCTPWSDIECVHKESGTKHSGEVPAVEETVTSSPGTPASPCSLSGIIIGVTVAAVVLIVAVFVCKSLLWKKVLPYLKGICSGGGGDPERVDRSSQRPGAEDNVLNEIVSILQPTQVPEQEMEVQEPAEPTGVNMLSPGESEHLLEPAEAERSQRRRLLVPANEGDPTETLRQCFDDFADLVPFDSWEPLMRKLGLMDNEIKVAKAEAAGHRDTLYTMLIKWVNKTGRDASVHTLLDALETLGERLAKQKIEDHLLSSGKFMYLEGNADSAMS
Chain of Sentrin-specific protease 6 (Homo sapiens) (Q9GZR1 628-1112 limits assumed): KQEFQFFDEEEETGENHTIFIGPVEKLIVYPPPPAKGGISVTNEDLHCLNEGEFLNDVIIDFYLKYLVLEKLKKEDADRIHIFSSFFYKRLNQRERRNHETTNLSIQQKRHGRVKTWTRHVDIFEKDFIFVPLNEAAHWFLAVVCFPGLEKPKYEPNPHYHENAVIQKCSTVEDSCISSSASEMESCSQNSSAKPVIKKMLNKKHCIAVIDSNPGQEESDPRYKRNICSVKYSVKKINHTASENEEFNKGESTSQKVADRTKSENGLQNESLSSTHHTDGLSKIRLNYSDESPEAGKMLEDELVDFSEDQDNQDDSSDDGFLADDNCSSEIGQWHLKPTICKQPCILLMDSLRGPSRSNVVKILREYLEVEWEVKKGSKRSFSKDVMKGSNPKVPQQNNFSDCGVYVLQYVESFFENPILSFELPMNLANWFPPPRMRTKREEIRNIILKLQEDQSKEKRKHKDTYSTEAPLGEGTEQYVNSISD
Chain of Protein Mdm4 (Homo sapiens) + E3 ubiquitin-protein ligase Mdm2 (Homo sapiens) (O15151 whole entry, looked up): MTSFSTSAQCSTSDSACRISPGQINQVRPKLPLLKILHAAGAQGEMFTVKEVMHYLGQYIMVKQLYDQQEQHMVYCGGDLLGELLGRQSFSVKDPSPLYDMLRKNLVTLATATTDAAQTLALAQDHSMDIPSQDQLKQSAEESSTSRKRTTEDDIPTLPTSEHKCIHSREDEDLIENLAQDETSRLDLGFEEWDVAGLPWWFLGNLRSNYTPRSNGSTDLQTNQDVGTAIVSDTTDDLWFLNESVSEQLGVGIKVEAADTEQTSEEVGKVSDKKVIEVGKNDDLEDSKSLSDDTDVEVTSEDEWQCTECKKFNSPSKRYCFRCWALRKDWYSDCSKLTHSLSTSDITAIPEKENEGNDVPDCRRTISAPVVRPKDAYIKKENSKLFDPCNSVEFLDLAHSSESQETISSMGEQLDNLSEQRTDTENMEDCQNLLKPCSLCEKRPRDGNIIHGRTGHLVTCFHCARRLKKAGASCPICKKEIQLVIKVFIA
Chain of Protein Mdm4 (Homo sapiens) + E3 ubiquitin-protein ligase Mdm2 (Homo sapiens) (Q00987 whole entry, looked up): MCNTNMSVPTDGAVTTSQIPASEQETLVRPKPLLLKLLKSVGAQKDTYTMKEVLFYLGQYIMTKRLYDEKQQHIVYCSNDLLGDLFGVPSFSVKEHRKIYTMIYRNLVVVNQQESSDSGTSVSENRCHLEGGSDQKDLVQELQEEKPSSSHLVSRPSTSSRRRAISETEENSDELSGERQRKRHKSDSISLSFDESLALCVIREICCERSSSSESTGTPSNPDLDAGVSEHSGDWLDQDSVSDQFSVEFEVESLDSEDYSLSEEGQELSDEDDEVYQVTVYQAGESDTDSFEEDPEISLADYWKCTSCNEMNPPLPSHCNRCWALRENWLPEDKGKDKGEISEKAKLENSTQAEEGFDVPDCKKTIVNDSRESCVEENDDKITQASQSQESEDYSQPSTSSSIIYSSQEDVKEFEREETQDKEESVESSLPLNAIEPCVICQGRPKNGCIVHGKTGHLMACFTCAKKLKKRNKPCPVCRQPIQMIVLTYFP
Chain of COP9 signalosome complex subunit 5 (Homo sapiens) (Q92905 whole entry, looked up, one chain of several): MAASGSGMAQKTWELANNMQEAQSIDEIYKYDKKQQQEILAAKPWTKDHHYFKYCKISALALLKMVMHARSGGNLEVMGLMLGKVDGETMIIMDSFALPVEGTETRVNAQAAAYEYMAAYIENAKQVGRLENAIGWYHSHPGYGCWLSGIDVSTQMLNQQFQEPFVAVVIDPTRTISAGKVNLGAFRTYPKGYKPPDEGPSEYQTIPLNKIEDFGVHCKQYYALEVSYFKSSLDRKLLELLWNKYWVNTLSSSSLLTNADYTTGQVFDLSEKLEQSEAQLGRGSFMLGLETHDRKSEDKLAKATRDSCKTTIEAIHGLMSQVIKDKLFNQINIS

Regarding `COc1cccc(C(=O)Nc2ccc(NC(=O)c3ccco3)cn2)c1`, the inhibition (in general, the relative decrease from the control value, in per cent) in assay [1] is 53.1% (active); in assay [2] it was 51% (active); in assay [3], 82.4% (active); in the assay with Caspase-3 (Homo sapiens), 76.1% (active); in assay [4], 62.4% (active).
As to `O=C(Nc1nnc(C2CC2)s1)c1ccccn1`, the inhibition in assay [1] is 49.3% (inactive); in assay [2], 49.2% (inactive); in [3], 82.6% (active); in the assay with Caspase-3 (Homo sapiens), 83.6% (active); in assay [4] it was 59.4% (active).
Consider `O=C1/C(=C/c2cccs2)CCc2ccccc21`, for which the inhibition in [1] was 98.3% (active); in [2], 99.1% (active); in assay [3], 101% (active); with Caspase-3 (Homo sapiens), 95.8% (active); in [4], 97.6% (active).
For `CCOc1ccc(N/C=C/C(=O)c2ccccc2)cc1`, in that order: 10.5% (inactive), 94.9% (active), 63.3% (active), 81.1% (active) and 19.3% (inactive).
Taken in the same sequence, the figures for `c1ccc(Nc2nc(-c3ccncc3)cs2)nc1` were 84.9% (active), 85.1% (active), 97.3% (active), 84% (active) and 45.3% (inactive).
In the case of `O=C(COc1ccc2oc3c(c2c1)CCCC3)Nc1ccccn1`, the inhibition in [1] was 4.9% (inactive); in [2], 12.8% (inactive); in assay [3] it was 11.9% (inactive); in the assay with Caspase-3 (Homo sapiens), 24.7% (inactive); in [4] it was 4.6% (inactive).
In the case of `Nc1ncc(-c2cc3ccccc3oc2=O)s1`, the inhibition in assay [1] was 92.7% (active); in assay [2], 92.8% (active); in assay [3], 102% (active); with Caspase-3 (Homo sapiens) it was 94.6% (active); in assay [4] it was 91.7% (active).
For `COc1ccc2nc(Nc3nc4cc5c(cc4s3)OCCO5)sc2c1`, in that order: 20.4% (inactive), 63% (active), 71.6% (active), 31.8% (inactive) and 24.3% (inactive).
Taken in the same sequence, the figures for `Cc1ccccc1Nc1nc(-c2cccnc2)cs1` were 70.3% (active), 66.9% (active), 86.9% (active), 52.8% (active) and 69.4% (active).
For `O=[N+]([O-])c1ccc2nc(-c3ccccn3)[nH]c2c1`, in that order: 57.8% (active), 56% (active), 82.6% (active), 81.5% (active) and 48.8% (inactive).
Take `O=c1[nH]c(CCl)nc2cc(-c3ccc(Cl)cc3)sc12`: the inhibition is 25.3% (inactive) in assay [1]; 45.5% (inactive) in [2]; 19.6% (inactive) in assay [3]; 28.2% (inactive) with Caspase-3 (Homo sapiens); 9.5% (inactive) in assay [4].
For the compound `COc1ccc(/C=C/c2noc(-c3ccccc3OC(C)=O)n2)cc1`, the inhibition was 55.1% (active) in assay [1]; 87.7% (active) in [2]; 94.5% (active) in assay [3]; 77% (active) with Caspase-3 (Homo sapiens); 22.7% (inactive) in assay [4].
Turning to `O=C(ON=C1CCN(S(=O)(=O)c2ccccc2)CC1)c1ccc(Cl)cc1`, the inhibition is 12.5% (inactive) in assay [1]; 15.5% (inactive) in assay [2]; 3.4% (inactive) in [3]; 17.7% (inactive) in the assay with Caspase-3 (Homo sapiens); -1.9% (inactive) in assay [4].
`COc1ccc(-c2cn3ccsc3n2)cc1`: the inhibition in [1] is 55.5% (active); in assay [2] it was 51.2% (active); in [3], 81.3% (active); in the assay with Caspase-3 (Homo sapiens), 74.4% (active); in [4] it was 56.3% (active). In addition, the values for the activity in [5] and in assay [6] were 64.2% and 54.6%, respectively.
Take `COc1cccc(NC(=O)[C@H](Cc2c[nH]c3ccccc23)NC(=O)[C@@H]2Cc3ccccc3CN2)c1`: the inhibition in [7] was 98.2% (active).
As to `c1c2c(cc3sc(N4CCCCC4)nc13)OCCO2`, the inhibition is 97% (active) in [1]; 98.6% (active) in assay [2]; 103% (active) in [3]; 97.5% (active) with Caspase-3 (Homo sapiens); 52.1% (active) in assay [4]; 37.5% (inactive) in [8].
`CCOC(=O)/C=C/C(=O)OCC(=O)NC(c1ccccc1)c1ccccc1`: the inhibition in [7] was 99.7% (active).
Still for that read-out and setting: to `CC[C@]1(C(=O)OC)[C@H]2C(=O)N(Cc3ccccc3)C(=O)[C@H]2[C@H]2CN=C(SCc3ccc(C#N)cc3)N21` belongs 102% (active).
`C(=N\Nc1ccc2ccccc2n1)/c1ccc2c(c1)OCO2`: the inhibition was 97.7% (active) in assay [1]; 98.3% (active) in assay [2]; 102% (active) in [3]; 93.2% (active) in the assay with Caspase-3 (Homo sapiens); 71.3% (active) in assay [4]. Also, the results for the activity in assay [5] and in [6] were 51.5% and 31.6%, respectively.
For `O=c1c2cc(-c3ccccc3)sc2nc2n1N=C(c1cccs1)CS2`, the inhibition in assay [1] was 11.6% (inactive); in assay [2] it was 3.2% (inactive); in assay [3], -0.5% (inactive); with Caspase-3 (Homo sapiens) it was 8.2% (inactive); in assay [4], 3.2% (inactive). Further, in assay [9], the thermal shift relative to vanadate control was 11.4% (active). Besides, the activity in assay [5] was 63.5%; in assay [6], 57.9%.
`CSc1ccc(/C=N/NC(=O)c2cccc(Cl)c2)cc1`: the inhibition in assay [1] was 36.6% (inactive); in assay [2], 96.5% (active); in assay [3] it was 44.1% (inactive); in the assay with Caspase-3 (Homo sapiens) it was 93.6% (active); in assay [4], 40.2% (inactive). Also, the thermal shift relative to vanadate control in [9] is 9.78% (active).
In the case of `CC[C@]1(C(=O)OC)[C@H]2C(=O)N(Cc3ccccc3)C(=O)[C@H]2[C@H]2CN=C(SCc3ccc(Cl)cc3)N21`, in [7], the inhibition is 103% (active).
`COc1cc(/C=C(\C#N)c2nc3ccccc3[nH]2)ccc1O`: the inhibition in assay [1] was 95.1% (active); in assay [2], 95.1% (active); in assay [3] it was 101% (active); with Caspase-3 (Homo sapiens), 93.4% (active); in assay [4], 66.5% (active); in assay [10], 78.1% (active). The inhibition is -18.3% (inactive) in assay [11] and 62.2% (active) in the assay with Prothrombin (Bos taurus).
Consider `Clc1ccc(C2=CSC3=Nc4cccc5cccc(c45)N23)cc1`, for which the inhibition is 1.7% (inactive) in assay [1]; 55.9% (active) in assay [2]; 7.2% (inactive) in assay [3]; -5.7% (inactive) in the assay with Caspase-3 (Homo sapiens); -2.1% (inactive) in [4]; 62.8% (active) in [12]. Besides, in [13], the activation (fluorescence interference) is -1.7% (inactive). Moreover, in assay [14], the IC50 (in general, the concentration that inhibits the measured activity by half) was > 100 µM (inactive).
As to `CCOc1ccc(-c2nnc(-c3ccco3)o2)cc1`, the inhibition in [1] was 5.3% (inactive); in assay [2], 72.1% (active); in assay [3], 79% (active); with Caspase-3 (Homo sapiens), 73.8% (active); in assay [4] it was 15.9% (inactive). Besides, the activity worked out at 52.5% in [5] and 56.5% in assay [6].
For the compound `COc1cccc(C(=O)Nc2ccc(N3CCCC3)cc2)c1`, the inhibition in assay [1] is 95% (active); in [2], 99.7% (active); in assay [3], 104% (active); with Caspase-3 (Homo sapiens), 99.5% (active); in assay [4], 86.3% (active). For the same compound, the activity in [5] was determined as 46.8%; in assay [6], 54%.
